AmpC no deterg – qHTS Inhibitors of AmpC Beta-Lactamase (assay without detergent); Potency, µM (doses to about 57.1 µM), inactives show at the top dose activity change, negative = inhibition, actives largely listed as inhibitors; 330,000 compounds, 0.52% hits; AmpC nitrocefin hydrolysis, absorbance 480 nm, 0.0001% Triton; AID 485341, 2010;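 note: plate controls were no compound for no effect and no enzyme for full effect; nearly all actives have a fitted effect of over 20% in size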
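AmpC (5.3 nM in the dispensed reagent) in 20 mM phosphate pH 7.0 with 0.01% (detergent screen) or 0.0001% Triton X-100 was preincubated with compounds for 15 min at room temperature. Nitrocefin was then added from an 800 uM solution, and hydrolysis was followed at 480 nm.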
AmpC detergent – qHTS Inhibitors of AmpC Beta-Lactamase (assay with detergent); 370,000 compounds, 0.041% hits; P00811; Potency, µM (series often up to 114 µM), inactives show top-dose activity change, negative = inhibition, most hits filed as inhibitors; AID 485294, 2010; AmpC hydrolysis of nitrocefin, absorbance 480 nm, 0.01% Triton;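 note: 0% = no-compound wells and -100% = no-enzyme wells; nearly all actives have a fitted effect of over 25% in size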
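AmpC (5.3 nM in the dispensed reagent) in 20 mM phosphate pH 7.0 with 0.01% (detergent screen) or 0.0001% Triton X-100 was preincubated with compounds for 15 min at room temperature. Nitrocefin was then added from an 800 uM solution, and hydrolysis was followed at 480 nm.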
Giardia FBPA inh-1 – qHTS Assay for Inhibitors of Fructose-1,6-bisphosphate Aldolase from Giardia Lamblia; A8B2U2; purified Giardia FBPA; Potency, µM (doses to about 59.6 µM), for the others: top-dose activity, negative = inhibition, hits mostly inhibitors; 290,000 compounds, 0.71% hits; AID 2451, 2010; note: nearly all actives have a fitted effect of over 55% in size
Target sequence (A8B2U2 whole entry, looked up): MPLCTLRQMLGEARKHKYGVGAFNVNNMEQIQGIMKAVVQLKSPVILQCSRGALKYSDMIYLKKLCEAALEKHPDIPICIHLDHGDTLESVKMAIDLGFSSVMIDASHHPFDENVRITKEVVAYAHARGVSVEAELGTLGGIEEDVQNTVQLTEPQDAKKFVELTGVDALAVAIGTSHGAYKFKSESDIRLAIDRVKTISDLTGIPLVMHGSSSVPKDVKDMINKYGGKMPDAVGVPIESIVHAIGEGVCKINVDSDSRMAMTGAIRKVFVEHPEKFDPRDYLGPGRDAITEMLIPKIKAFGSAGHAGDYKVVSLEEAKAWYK
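Giardia FBPA (40 nM reagent) was preincubated 10 min at RT with compound (up to 57.5 uM final), then substrate plus GAPDH/TPI/NAD/arsenate coupling system with diaphorase/resazurin was added; resorufin fluorescence (525/598 nm) was read after 20 min.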
Sm TGR inh – qHTS Assay for the Inhibitors of Schistosoma Mansoni Peroxiredoxins | AID 485364, 2010 | 360,000 compounds, 3% hits | Potency, µM (top dose mostly 114 µM), for inactives: top-dose activity change, negative = inhibition, most hits filed as inhibitors | purified TGR, DTNB reduction, TNB absorbance 405 nm | Schistosoma mansoni thioredoxin glutathione reductase (TGR), Q962Y6; note: nearly all actives have a fitted effect of over 60% in size
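First, TGR (20 nM dispensed) and NADPH were mixed with compound. Second, a 15 min room-temperature incubation followed. Third, further NADPH and then DTNB were added to start the reaction. Finally, TNB absorbance was monitored kinetically.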
Giardia growth – qHTS Assay for Inhibitors of Fructose-1,6-bisphosphate Aldolase from Giardia Lamblia: Giardia lamblia growth inhibition; Potency, µM (top dose mostly 57.5 µM), for the others: at the top dose activity change, negative = inhibition, actives largely listed as inhibitors; 1,500 compounds, 5% hits; shares compounds with Giardia FBPA inh-1; Giardia lamblia trophozoite growth inhibition;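 note: trophozoites exposed to compound for 48 h at 37 °C; nearly all actives have a fitted effect of over 70% in size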
Mammalian tox – qHTS Assay for Inhibitors of Fructose-1,6-bisphosphate Aldolase from Giardia Lamblia: Mammalian cellular toxicity; Potency, µM (top dose mostly 57.5 µM), inactives show at the highest dose viability change, negative = toxicity, usual class: inhibitors; mammalian cell viability counter-screen, qHTS; shares compounds with Giardia FBPA inh-1; 1,500 compounds, 4% hits;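 note: Chinese hamster ovary cells used as mammalian cytotoxicity surrogate; viability measured as cellular ATP by luminescence; compound exposure lasted 48 h before reading; nearly all actives have a fitted effect of over 60% in size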
Giardia FBPA inh-2 – qHTS Assay for Inhibitors of Fructose-1,6-bisphosphate Aldolase from Giardia Lamblia: Primary screen confirmation; purified Giardia aldolase enzyme activity, qHTS; 1,500 compounds, 5% hits; Potency, µM (series often up to 57.5 µM), without a hit: at the highest dose activity change, negative = inhibition, most hits filed as inhibitors; shares compounds with Giardia FBPA inh-1; note: nearly all actives have a fitted effect of over 45% in size
Rabbit FBPA inh – qHTS Assay for Inhibitors of Fructose-1,6-bisphosphate Aldolase from Giardia Lamblia: Rabbit FBPA Selectivity; shares compounds with Giardia FBPA inh-1; Rabbit muscle FBPA enzyme inhibition, selectivity counter-screen; Potency, µM (doses to about 57.5 µM), without a hit: top-dose activity, negative = inhibition, actives largely listed as inhibitors; 1,500 compounds, 4% hits; note: nearly all actives have a fitted effect of over 60% in size
Target sequence (P00883 whole entry, looked up): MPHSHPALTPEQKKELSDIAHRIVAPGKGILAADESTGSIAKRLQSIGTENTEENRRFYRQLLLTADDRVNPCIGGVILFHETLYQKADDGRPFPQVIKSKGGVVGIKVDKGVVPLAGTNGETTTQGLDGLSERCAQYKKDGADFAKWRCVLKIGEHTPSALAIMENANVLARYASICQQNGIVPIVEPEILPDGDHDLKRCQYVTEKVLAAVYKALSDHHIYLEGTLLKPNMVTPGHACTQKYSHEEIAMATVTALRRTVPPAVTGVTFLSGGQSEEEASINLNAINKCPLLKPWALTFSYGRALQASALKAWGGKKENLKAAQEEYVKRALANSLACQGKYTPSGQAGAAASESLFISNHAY
GAPDH counter – qHTS Assay for Inhibitors of Fructose-1,6-bisphosphate Aldolase from Giardia Lamblia: Coupling assay counterscreen confirmation. shares compounds with Giardia FBPA inh-1. GAPDH coupling enzyme counterscreen, biochemical, qHTS. Potency, µM (titrated, usually from 57.5 µM), for inactives: at the top dose activity change, negative = inhibition, most hits filed as inhibitors. 1,500 compounds, 6% hits. AID 2795, 2010; note: nearly all actives have a fitted effect of over 55% in size
The depositor's hits bear a star; ? = inconclusive; / = no result given; [ ] = another dose, or the depositor's remark. Most compounds without a hit are left out; they make up all but 3.6% or so of the library. Calls come from the whole dose curve; as a rule, active = well fitted curve in the direction sought with a large enough effect; inconclusive = small, poorly fitted or top-dose-only effect, or another doubt; inactive = no such curve, though single readings can be large; an effect the other way counts as inactive or inconclusive. Unless noted, % is set by controls: 0 for no effect and ±100 for the full control effect; potency is the fitted concentration of half-maximal effect.

SMILES	AmpC no deterg	AmpC detergent	Giardia FBPA inh-1	Sm TGR inh	Giardia growth	Mammalian tox	Giardia FBPA inh-2	Rabbit FBPA inh	GAPDH counter
Cc1[nH]n(-c2ccccc2)c(=O)c1N=Nc1ccccc1O	-28%	0%	-8%	-2%	/	/	/	/	/
CCc1ccc(-c2cn3c(n2)sc2cc(C(=O)NCC(C)c4ccccc4)ccc23)cc1 (stereo unspecified)	/	1%	/	-3%	/	/	/	/	/
COc1ccc(OC)c(N=c2ssnc2Cl)c1	-32%	-10%	18µM*	56µM*	?	9%	-10%	5%	-4%
O=C1CSC(=S)N1	-7%	?	7.9µM*	-11%	-7%[38.3 µM]	-7%	1%	12%	11%
CC(C)(C)NC(=S)/N=C(\N)N[N+](=O)[O-]	-21%	-13%	16µM*	-2%	30%	14%	14%	14%	14%
O=C(Nc1ccc2nc(-c3ccc(Br)o3)[nH]c2c1)c1ccco1	-40%	3%	-19%	0%	/	/	/	/	/
COc1ccc(-n2c(=O)c(C)nc3cnc(N(C)C)nc32)cc1	/	/	-1%	/	/	/	/	/	/
FC(F)(F)c1cc(-c2ccccc2)nc(NCc2cccnc2)n1	27%	0%	1%	-11%	/	/	/	/	/
NC(=S)N=Nc1ccc(NN=C(N)N)cc1	-24%	?	10µM*	50µM*	22%	-3%	?	?	?
Cn1c(=O)c2c(nc(NNC(=O)C(F)(F)F)n2C)n(C)c1=O	-27%	?	18µM*	1%	-6%[10.4 µM]	0%	1%	-2%	13%
O=C(NC(=S)Nc1ccccc1[N+](=O)[O-])c1ccco1	-14%	?	16µM*	50µM*	35µM*	1%	-2%	-7%	3%
O=C(Cc1ccccn1)c1ccc(F)cc1	-3%	-13%	/	-11%	/	/	/	/	/
Cc1ccccc1NNC(=O)C(=O)NNc1ccccc1C	-18%	8%	16µM*	-23%	?	-6%	-11%	5%	8%
O=C1c2cccc(O)c2C(=O)c2c(O)cccc21	-19%	-6%	-18%	-16%	/	/	/	/	/
Cc1ccc(CN2CCN(C(=O)c3ccco3)CC2)cc1	-8%	2%	1%	0%	/	/	/	/	/
Cc1cc(C)n(CC(=O)O)c(=O)c1[N+](=O)[O-]	-20%	8%	7.9µM*	40µM*	-25%	19%	-9%	-4%	5%
O=C(NC(=S)NC1CCS(=O)(=O)C1)c1ccccc1 (stereo unspecified)	-6%	6%	/	2%	/	/	/	/	/
O=C(CSc1nc2nc(-c3cccs3)cc(C(F)(F)F)c2c(=O)[nH]1)Nc1ccc(F)c(F)c1	-40%	5%	15%	/	/	/	/	/	/
CCOC(=O)c1c(NC(=O)c2nc(SCC)ncc2Cl)sc(C(C)=O)c1C	/	-9%	/	-2%	/	/	/	/	/
Cc1sc2ncn(CC(=O)NCC(=O)N3CCN(c4ccccc4F)CC3)c(=O)c2c1C	-5%	2%	2%	7%	/	/	/	/	/
O=C(NCCCN1CCCC1)[C@H](CSCc1ccccc1)N1Cc2ccccc2C1=O	57%	-4%	18µM*	-3%	-3%[10.4 µM]	-29%	11%	2%	17%
Cc1ccccc1C(=O)NC(=S)Nc1ncccn1	-1%	3%	4.5µM*	11%	-15%[38.3 µM]	-24%	-19%	-14%	-11%
CCc1oc(C(=O)OC)cc1CSC(=N)N	-21%	11%	18µM*	20µM*	-17%[10.4 µM]	-9%	-1%	6%	10%
C=CCc1c(C)nc(-c2ccccc2)nc1Nc1ccc(O)cc1	-47%	?	-2%	-19%	/	/	/	/	/
CCc1cccc(NC(=O)CCS(=O)(=O)c2ccc3nc(C)sc3c2)c1	/	-12%	/	-2%	/	/	/	/	/
SMILES	AmpC no deterg	AmpC detergent	Giardia FBPA inh-1	Sm TGR inh	Giardia growth	Mammalian tox	Giardia FBPA inh-2	Rabbit FBPA inh	GAPDH counter
CC(C)N(CC#CCC(O)(c1ccccc1)c1ccccc1)CCO	18%	1%	16µM*	55%	-8%	9%	3%	19%	3%
COc1ccccc1CCn1c(=O)c(-c2ccc(F)c(F)c2)nc2cncnc21	/	/	-3%	/	/	/	/	/	/
COc1ccc(/C=C2/CCCC(C(=O)C(F)(F)F)=C2O)cc1OC	23%	-4%	-7%	?	/	/	/	/	/
Cn1c(=O)c2c(nc(NN=C3CCCC3)n2C)n(C)c1=O	0%	3%	16µM*	?	11%	-4%	-12%	2%	-4%
O=C1C=C[C@@H](O)[C@H]2[C@@H]3C(=O)N(Cc4ccccc4)C(=O)[C@@H]3CC[C@H]12	/	/	-2%[12.9 µM]	/	/	/	/	/	/
O=C(c1ccc2c(=O)n(C3CCCC3)c(=S)[nH]c2c1)N1CCCCCC1	-32%	-6%	18µM*	-2%	3%[10.4 µM]	-10%	6%	3%	8%
O=C(CCCN1C(=O)/C(=C/c2ccco2)SC1=S)Nc1cccc(C(=O)O)c1	-24%	3%	16µM*	-6%	9%[10.4 µM]	20%	-7%	-2%	9%
Cc1ccc(C(=O)N/C(=C/c2cccnc2)C(=O)N2CCCCCC2)cc1	-8%	7%	/	3%	/	/	/	/	/
Cc1cc(NS(=O)(=O)c2ccc(NC(=O)c3ccccc3C)cc2)no1	-6%	-9%	-2%	-2%	/	/	/	/	/
S=C(NCc1ccccc1)Nc1nccs1	-33%	?	13µM*	3.2µM*	-18%	-23%	1%	12%	-18%
Cc1ccc(C)c(Nc2ccc3nonc3c2[N+](=O)[O-])c1	-12%	8%	-5%	?	/	/	/	/	/
COc1cccc([C@@H]2Oc3ccc(OC)cc3C[C@H]2OC(=O)N[C@H]2CCCc3ccccc32)c1	/	/	-1%	/	/	/	/	/	/

Screens deposited in PubChem by National Center for Advancing Translational Sciences (NCATS).
